Assay results from PubChem BioAssay (NCATS).
Inconclusive results are not listed. Activity calls are given as the source filed them. The call rests on the fitted dose curve; in most records, active means well fitted cell-killing curve with a large enough effect; inconclusive means small, poorly fitted or top-dose-only effect, or effect the other way; inactive means no such curve, though single readings can be large or run the other way.

Assays:
[1] = Quantitative High-Throughput drug screen in 47 multiple myeloma cell lines against the NCATS MIPE library collection: FR4_PLB cell viability assay (AID 1918924; further: nearly all actives have a fitted effect of over 35% in size)
Outline: (§1)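 Primary qHTS used for cherry-picking: cells at 500/well, library compounds for 48 h (37C, 5% CO2), luminescent ATP assay.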

[2] = Quantitative High-Throughput drug screen in 47 multiple myeloma cell lines against the NCATS MIPE library collection: Delta47_JCRB cell viability assay (AID 1918925; further: nearly all actives have a fitted effect of over 45% in size)
Outline: (§2)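 qHTS of the MIPE 4.0 collection: 500 myeloma cells/well, 48 h drug exposure at 37C in 5% CO2, then CellTiter-Glo for 5 min at room temperature before luminescence reading.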

[3] = Quantitative High-Throughput drug screen in 47 multiple myeloma cell lines against the NCATS MIPE library collection: ARP1_JJKsccF8 cell viability assay (AID 1918928; further: nearly all actives have a fitted effect of over 40% in size)
Outline: (§3)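 Myeloma cells, 500 per well, were exposed to MIPE 4.0 drugs by pin transfer for 48 h at 37 °C, 5% CO2. Viability was read as ATP luminescence with CellTiter-Glo, normalised to DMSO-only (100%) and medium-only (0%) wells.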

[4] = Quantitative High-Throughput drug screen in 47 multiple myeloma cell lines against the NCATS MIPE library collection: ARD_JJKsccE7 cell viability assay (AID 1918929)
Outline: as §2

[5] = Quantitative High-Throughput drug screen in 47 multiple myeloma cell lines against the NCATS MIPE library collection: Karpas620_DSMZ cell viability assay (AID 1918959); further: nearly all actives have a fitted effect of over 30% in size
Outline: as §1

[6] = Quantitative High-Throughput drug screen in 47 multiple myeloma cell lines against the NCATS MIPE library collection: KHM11_PLB cell viability assay (AID 1918962); further: nearly all actives have a fitted effect of over 35% in size
Outline: as §1

[7] = Quantitative High-Throughput drug screen in 47 multiple myeloma cell lines against the NCATS MIPE library collection: KMM1_JCRB cell viability assay (AID 1918960); further: nearly all actives have a fitted effect of over 30% in size
Outline: as §3

[8] = Quantitative High-Throughput drug screen in 47 multiple myeloma cell lines against the NCATS MIPE library collection: AMO1_DSMZ cell viability assay (AID 1918927; further: nearly all actives have a fitted effect of over 30% in size)
Outline: as §2

[9] = Quantitative High-Throughput drug screen in 47 multiple myeloma cell lines against the NCATS MIPE library collection: Karpas417_ECACC cell viability assay (AID 1918961); settings: Karpas417 myeloma viability, CellTiter-Glo ATP luminescence, 48 h; viability (% of DMSO): at 45.8 µM (top of the series)
Outline: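 We plated 500 myeloma cells per well, pinned in MIPE 4.0 compounds, and incubated for 48 hours at 37C. ATP was then quantified with CellTiter-Glo, with DMSO and media-only wells defining 100% and 0%.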

[10] = Quantitative High-Throughput drug screen in 47 multiple myeloma cell lines against the NCATS MIPE library collection: EJM_DSMZ cell viability assay (AID 1918926; further: nearly all actives have a fitted effect of over 30% in size)
Outline: as §2
Potency means the concentration at half of the fitted maximal effect.

CN(C)c1nc(Cc2ccc(NC(=O)c3ccc4ccccc4c3)cc2)nc(Cl)c1CC(=O)O
inactive: Potency [1] | Potency [2] | Potency [3] | Potency [4] | Potency [5] | Potency [6]

CC1(O)CC(c2nc(-c3ccc4ccc(-c5ccccc5)nc4c3)c3c(N)nccn23)C1 (centres undefined)
active: Potency [1] 7.43 µM | Potency [2] 0.0833 µM | Potency [4] 0.105 µM | Potency [5] 590 nM | Potency [7] 1.05 µM | Potency [6] 4.18 µM

Cc1ccc(S(=O)(=O)Nc2cc(Cl)ccc2C(=O)Nc2nc(-c3ccccc3)cs2)cc1
active: Potency [1] 20.9 µM | Potency [2] 4.69 µM | Potency [8] 9.35 µM | Potency [3] 20.9 µM | Potency [4] 7.43 µM | Potency [7] 4.18 µM

C[C@H]1C[C@@H]2[C@@H]([C@@H](O)C[C@@]3(C)[C@H]2CC[C@]3(O)C(=O)CO)[C@@]2(C)C=CC(=O)C=C12
active: Potency [9] 0.132 µM
inactive: Potency [1] | Potency [2] | Potency [8] | Potency [5] | Potency [6]

Nc1ccc(C(=O)c2cc3c(ccc4ccccc43)[nH]2)cc1
active: Potency [1] 1.18 µM | Potency [2] 1.87 µM | Potency [3] 2.96 µM

Cc1ccc2nc(NC(=O)CSc3nc4c(c(=O)n3-c3ccccc3)SCC4)sc2c1
active: Potency [1] 5.9 µM | Potency [2] 18.7 µM | Potency [8] 9.35 µM | Potency [4] 13.2 µM | Potency [9] 23.5 µM

O=C(Nc1nc2cccc(-c3ccc(CN4CCS(=O)(=O)CC4)cc3)n2n1)C1CC1
active: Potency [1] 9.35 µM | Potency [10] 18.7 µM | Potency [8] 5.9 µM | Potency [3] 20.9 µM | Potency [7] 8.33 µM | Potency [9] 1.66 µM | Potency [6] 13.2 µM

O=C(NC1CCNCC1)c1[nH]ncc1NC(=O)c1c(Cl)cccc1Cl
active: Potency [1] 0.0833 µM | Potency [2] 0.372 µM | Potency [8] 1.18 µM | Potency [4] 0.743 µM | Potency [5] 935 nM | Potency [9] 0.187 µM | Potency [6] 0.235 µM

COc1ccc2c(OCc3nnc4ccc(-c5ccccc5)nn34)ccnc2c1
inactive: Potency [1] | Potency [2] | Potency [8] | Potency [3] | Potency [5] | Potency [7]

COc1cc(C(=O)N2CCC(N3CCN(C)CC3)CC2)ccc1Nc1ncc2c(n1)N(C)c1ccccc1C(=O)N2C
active: Potency [1] 3.72 µM | Potency [2] 2.64 µM | Potency [3] 2.35 µM | Potency [4] 1.66 µM | Potency [5] 3320 nM | Potency [7] 1.66 µM | Potency [9] 2.09 µM | Potency [6] 7.43 µM

O=c1[nH]nc(Sc2ncc([N+](=O)[O-])s2)n1-c1ccc2c(c1)OCCO2
active: Potency [1] 7.43 µM | Potency [2] 2.35 µM | Potency [8] 6.62 µM | Potency [4] 7.43 µM | Potency [5] 2640 nM | Potency [7] 5.9 µM | Potency [6] 2.09 µM

Cn1c2cc(S(C)=O)sc2c2cnn(Cc3cccc(N)c3)c(=O)c21 (centres undefined)
inactive: Potency [1] | Potency [10] | Potency [8] | Potency [3] | Potency [4] | Potency [9]

O=C(O)c1ccc2cc(-c3ccc(O)c(C45CC6CC(CC(C6)C4)C5)c3)ccc2c1
active: Potency [1] 23.5 µM | Potency [2] 5.9 µM | Potency [3] 5.9 µM | Potency [4] 5.26 µM | Potency [5] 5260 nM

COc1ccc(-n2nc(C(N)=O)c3c2C(=O)N(c2ccc(N4CCCCC4=O)cc2)CC3)cc1
inactive: Potency [1] | Potency [2] | Potency [3] | Potency [4] | Potency [5] | Potency [7]

Cc1cccc(C=NNc2cc(N3CCOCC3)nc(OCCc3ccccn3)n2)c1
active: Potency [1] 4.69 µM | Potency [2] 1.32 µM | Potency [4] 1.05 µM | Potency [5] 469 nM

Cc1coc2c1C(=O)C(=O)c1c-2ccc2c1CCCC2(C)C
active: Potency [1] 20.9 µM | Potency [2] 8.33 µM | Potency [8] 0.0209 µM | Potency [3] 16.6 µM | Potency [6] 7.43 µM

Cc1c(C)n(Cc2ccc(-c3ccccc3C(=O)O)cc2)c2ccc(C(=O)N[C@@H](C)c3ccc([N+](=O)[O-])cc3)cc12
inactive: Potency [1]
active: Potency [2] 23.5 µM | Potency [8] 0.118 µM | Potency [5] 93.5 nM | Potency [7] 0.935 µM | Potency [9] 0.0187 µM

COc1cc2ncnc(Nc3ccc(F)c(Cl)c3)c2cc1NC(=O)C=CCN1CCCCC1
active: Potency [1] 26.4 µM | Potency [2] 5.26 µM | Potency [3] 23.5 µM | Potency [4] 9.35 µM | Potency [7] 8.33 µM | Potency [6] 3.32 µM

Nc1nc(Nc2ccc(S(N)(=O)=O)cc2)nn1C(=O)c1c(F)cccc1F
active: Potency [2] 2.64 µM | Potency [10] 6.62 µM | Potency [8] 2.09 µM | Potency [3] 9.35 µM | Potency [4] 5.26 µM | Potency [5] 5900 nM | Potency [7] 4.18 µM | Potency [9] 3.32 µM | Potency [6] 2.96 µM

CC(=O)c1c(C)c2cnc(Nc3ccc(N4CCNCC4)cn3)nc2n(C2CCCC2)c1=O
active: Potency [2] 23.5 µM | Potency [10] 18.7 µM | Potency [8] 16.6 µM | Potency [3] 14.8 µM | Potency [4] 14.8 µM | Potency [5] 26400 nM | Potency [7] 20.9 µM | Potency [9] 16.6 µM | Potency [6] 23.5 µM

CC[C@@]1(O)C(=O)OCc2c1cc1n(c2=O)Cc2cc3cc(O)ccc3nc2-1
active: Potency [2] 0.187 µM | Potency [10] 0.372 µM | Potency [8] 0.0743 µM | Potency [3] 0.418 µM | Potency [4] 2.35 µM | Potency [6] 0.59 µM

CN(C)CCCN=c1c2ccccc2n(C)c2[nH]c(=O)n(C)c(=O)c12
active: Potency [2] 16.6 µM | Potency [10] 20.9 µM | Potency [8] 2.96 µM | Potency [3] 18.7 µM | Potency [4] 5.26 µM | Potency [7] 4.69 µM | Potency [6] 5.26 µM

COCCn1c2c([n+](Cc3cnccn3)c1C)C(=O)c1ccccc1C2=O
active: Potency [2] 0.0166 µM | Potency [10] 0.0074 µM | Potency [8] 0.0526 µM | Potency [3] 0.0118 µM | Potency [6] 0.0296 µM

O=C(Nc1ncc(-c2cc(C(F)F)nn2-c2c(Cl)cccc2Cl)s1)C1CC1
active: Potency [2] 0.332 µM | Potency [10] 0.209 µM | Potency [8] 0.235 µM | Potency [3] 0.418 µM | Potency [4] 0.296 µM | Potency [7] 0.264 µM | Potency [6] 0.935 µM

CC(C)(O)CCc1ccc(OCc2cc(-c3cccc(OC(F)F)c3)c3ncccc3c2)cc1
inactive: Potency [1] | Potency [10] | Potency [4] | Potency [5] | Potency [7]

CCCCCCCCCC(=O)N[C@@H](Cc1c[nH]c2ccccc12)C(=O)N[C@H](CC(N)=O)C(=O)N[C@@H](CC(=O)O)C(=O)N[C@@H]1C(=O)NCC(=O)N[C@@H](CCCN)C(=O)N[C@@H](CC(=O)O)C(=O)N[C@H](C)C(=O)N[C@@H](CC(=O)O)C(=O)NCC(=O)N[C@H](CO)C(=O)N[C@@H]([C@@H](C)CC(=O)O)C(=O)N[C@@H](CC(=O)c2ccccc2N)C(=O)O[C@@H]1C
inactive: Potency [2] | Potency [10] | Potency [8] | Potency [3] | Potency [5] | Potency [7] | Potency [6]

COC(=O)Nc1ccc(-c2nc(N3CCOCC3)c3cnn(C4CCN(Cc5cccnc5)CC4)c3n2)cc1
active: Potency [2] 0.0935 µM | Potency [10] 1.48 µM | Potency [3] 0.0743 µM | Potency [6] 0.059 µM
inactive: Potency [8] | Potency [5]

CCCNC(=O)Nc1ccc(Oc2ncnc3cc(OC)c(OC)cc23)cc1Cl
inactive: Potency [2] | Potency [10] | Potency [8] | Potency [3] | Potency [5]

C1Cc2[nH]nc(-c3nn[nH]n3)c2C1
inactive: Potency [1] | Potency [10] | Potency [8] | Potency [5]

O=C(C=Cc1c(C(=O)O)[nH]c2cc(Cl)cc(Cl)c12)Nc1ccccc1
inactive: Potency [2] | Potency [10] | Potency [8] | Potency [3] | Potency [4] | Potency [9]

Clc1cccc(-n2nnnc2NCc2ccccc2Oc2ccccn2)c1Cl
inactive: Potency [1] | Potency [10] | Potency [6]

CCCCN1CCC(CNC(=O)c2c3n(c4ccccc24)CCCO3)CC1
active: Potency [2] 6.62 µM | Potency [10] 1.48 µM | Potency [8] 13.2 µM | Potency [3] 20.9 µM | Potency [4] 16.6 µM | Potency [6] 11.8 µM

Cc1cc(Nc2cc(N3CCN(C)CC3)nc(Sc3ccc(NC(=O)C4CC4)cc3)n2)n[nH]1
active: Potency [2] 3.72 µM | Potency [10] 14.8 µM | Potency [8] 0.372 µM | Potency [3] 7.43 µM | Potency [9] 7.43 µM | Potency [6] 1.32 µM

Cc1cc(N2CCOCC2)cc2[nH]c(-c3c(NC[C@@H](O)c4cccc(Cl)c4)cc[nH]c3=O)nc12
active: Potency [2] 0.0662 µM | Potency [10] 0.235 µM | Potency [8] 0.526 µM | Potency [3] 5.26 µM | Potency [5] 418 nM

CC(C)c1cnn2c(NCc3ccccc3)cc(N[C@@H](CO)[C@H](O)CO)nc12
active: Potency [2] 0.166 µM | Potency [10] 0.235 µM | Potency [8] 0.118 µM | Potency [3] 0.264 µM | Potency [4] 0.148 µM | Potency [5] 296 nM | Potency [7] 0.166 µM | Potency [9] 0.0833 µM | Potency [6] 0.148 µM

O=c1c2ccccc2nc2n1CCc1c-2[nH]c2ccccc12
inactive: Potency [1] | Potency [8] | Potency [4] | Potency [9]
active: Potency [5] 18700 nM

Cc1cc(Nc2cc(NC(=O)c3c(Cl)cccc3Cl)ccn2)nc(N)n1
active: Potency [2] 18.7 µM | Potency [10] 16.6 µM | Potency [8] 0.187 µM | Potency [3] 0.296 µM | Potency [4] 0.209 µM | Potency [7] 0.418 µM | Potency [9] 2.64 µM | Potency [6] 8.33 µM

NC(=O)c1cccc2cn(-c3ccc([C@@H]4CCCNC4)cc3)nc12
active: viability (% of DMSO) [9] 72.2%
inactive: Potency [1] | Potency [10]

CC(C)(C)c1cc(C(C)(C)C)c(NC(=O)c2c[nH]c3ccccc3c2=O)cc1O
inactive: Potency [2] | Potency [10] | Potency [8] | Potency [4] | Potency [5] | Potency [7] | Potency [9] | Potency [6]
